# High-throughput results as filed in PubChem BioAssay.
# This is a sample that favours compounds with a hit; in the whole collection about 2.2% have one here.
# NPR1 activator – GC-A (human) enzyme activation; AID 1671463; HEK293 GC-A cells, cGMP TR-FRET, EC30 ANP; 0% at EC30 ANP, 100% saturating ANP; activation, % at 10 µM; P16066; 370,000 tested, 0.14% active; in the data active means activation above about 40%
# GC-B act – GC-B (human) receptor activation; P20594; HEK293-GC-B cells, CNP EC30, cGMP TR-FRET; 0% at EC30 CNP, 100% saturating CNP; activation, % at 10 µM; 370,000 tested, 0.11% active; AID 1920062;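 active means activation at 10 µM reaching about 35% in either raw or pattern-adjusted values, limit read from the data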
# ADAM10 inh – inhibitors of human ADAM10; 370,000 tested, 0.62% active; recombinant ADAM10, EDANS/DABCYL FRET peptide cleavage, 3 h; inhibition, % at 7 µM; AID 720582; O14672;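 active means inhibition above a per-campaign cutoff equal to the mean of compounds falling between control-based bounds plus 3 SD, cut at about 20% in these data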
# ADAM17 inh – inhibitors of human ADAM17 | P78536 | recombinant ADAM17, EDANS/DABCYL FRET peptide cleavage | inhibition, % at 6.95 µM | 370,000 tested, 0.83% active;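 active means inhibition above the mean of compounds lying between control limits plus 3 SD, set per campaign, cut at about 8.5% in these data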
# KLK7 zymogen act – proKLK7 (human) activation, primary screen. purified proKLK7, EDANS-DABCYL substrate fluorescence; 100% is mature enzyme control, 0% vehicle. 370,000 tested, 0.9% active. P49862. activation, % at 7 µM;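 active means activation above the mean of all tested compounds plus 3 SD, computed per campaign excluding outliers beyond control limits, cut at about 13% in these data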
# proKLK7 act conf – confirmation of human kallikrein-7 zymogen activators | purified proKLK7, EDANS-DABCYL substrate fluorescence; scaled: vehicle 0, mature enzyme 100 | AID 686949 | shares compounds with KLK7 zymogen act | activation, % at 7 µM | 3,200 tested, 68% active;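 active means activation, as change over the incubation, above the mean of all tested compounds plus 3 SD, cut at about 13% in these data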
# EDANS-DABCYL int – counter-screen for kallikrein-7 activators: EDANS-DABCYL optical interference; shares compounds with KLK7 zymogen act; EDANS-DABCYL substrate fluorescence interference, no enzyme, 4 h; solvent 0%, active enzyme control 100%; activation, % at 7 µM; 3,200 tested, 80% active;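 active means activation above the all-compound mean plus 3 SD, ignoring values outside control-based bounds, cut at about 4.8% in these data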;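 further: value is the 4 h activation minus the activation read at time zero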
# A number is an active result; . = inactive.
SMILES,NPR1 activator,GC-B act,ADAM10 inh,ADAM17 inh,KLK7 zymogen act,others
CC(C)N1OC2CC1c1nc3ccccc3n1C2 (centres undefined),.,.,.,.,.,
CN1C(=O)C(=Cc2ccc(Sc3ccccc3)o2)C(=O)N(C)C1=O,46.3,.,.,.,.,
COc1cc2c(cc1OC)C(c1c(O)n(CCc3ccccc3)c(=S)[nH]c1=O)NCC2 (centres undefined),.,.,.,.,95.2,proKLK7 act conf=85.3;EDANS-DABCYL int=83.9
COc1ccc(-c2nn(CCC#N)cc2C(=O)Nc2ccc(C(C)=O)cc2)cc1[N+](=O)[O-],.,.,.,.,.,
COC(=O)c1c(N)n(Cc2ccc(OC)cc2)c2nc3ccccc3nc12,47.9,43.0,.,.,.,
CCCCCCCCn1sccc1=O,49.2,.,.,.,.,
COc1cc2c(c3oc4cccc(O)c4c(=O)c13)[C@@H]1C=CO[C@@H]1O2,.,.,.,.,.,
CC12C(C(=O)O)C1(c1ccccc1)C2C(=O)O (centres undefined),.,.,.,.,.,
O=C1NC(=O)C(=Cc2ccc(-c3ccc(F)cc3O)o2)C(=O)N1,57.3,.,.,.,.,
CN1C(=O)C(=Cc2ccc(Sc3ccccc3)o2)C(=O)N(C)C1=S,.,.,.,.,.,
CN1/C(=C\C=C2C(=O)NC(=O)NC2=O)C(C)(C)c2ccccc21,.,.,.,.,.,
C[C@@H]1CN([C@H](C)CO)C(=O)CCCn2cc(nn2)CO[C@H]1CN(C)C(=O)Oc1cccc2ccccc12,.,.,.,.,.,
CC(=O)c1c(C)n(CC2CCCO2)c2ccc(O)cc12 (centres undefined),.,.,.,.,.,
O=C1NC(=O)C(=Cc2ccc(Sc3ccccc3)o2)C(=O)N1,51.3,49.0,.,.,.,
Cc1ccccc1N1C(=O)NC(=O)/C(=C\c2cnn(-c3ccccc3)c2)C1=O,44.9,.,.,.,.,
CCOC(=O)c1c(N)n(Cc2ccc(OC)cc2)c2nc3ccccc3nc12,46.0,44.1,.,.,.,
C=C1C(=O)C(C)=C2C(=O)N3Cc4[nH]c5ccccc5c4CC3(C(=O)OC)C12 (centres undefined),.,.,.,.,.,
COC(=O)C1C(c2ccc(C)cc2)CC2CCC1N2C (centres undefined),.,.,.,.,.,
CC(=O)c1c(C)n(Cc2ccccc2Cl)c2ccc(O)cc12,83.3,.,.,.,.,
COCCOC(=O)c1c(N)n(Cc2ccco2)c2nc3ccccc3nc12,.,.,.,.,.,
CC(=O)c1ccc2c(c1)C1C(Cl)C(Sc3ccccc3[N+](=O)[O-])CC1C(c1ccccc1[N+](=O)[O-])N2 (centres undefined),.,74.8,.,.,.,
COC(=O)C1=C(c2ccc(F)cc2OCc2ccccc2)C[C@@H]2CC[C@H]1N2C(=O)NCc1ccc(F)cc1,.,.,.,.,.,
Cc1c(C(=O)Nc2ccccc2)c2cc(O)ccc2n1Cc1ccccc1,61.3,.,.,.,.,
CC(C)(C)C(=O)O[C@H]1CC[C@@]2(C)C(=CC(=O)C3C2CC[C@]2(C)C(=O)[C@@H](F)CC32)C1 (some centres undefined),.,.,.,.,.,
Cc1c(CC(=O)N2C[C@H]3C[C@@H](C2)c2cccc(=O)n2C3)c(=O)oc2cc(O)c(Cl)cc12,.,.,.,.,72.6,proKLK7 act conf=59.5;EDANS-DABCYL int=67.7
SMILES,NPR1 activator,GC-B act,ADAM10 inh,ADAM17 inh,KLK7 zymogen act,others
CC1(O)CCC2C3CCC4=CC(=O)CCC4=C3C=CC21C (centres undefined),.,.,.,.,14.2,proKLK7 act conf=13.4;EDANS-DABCYL int=23.1
COC(=O)C1=C(c2ccc(F)cc2OCc2ccccc2)C[C@@H]2CC[C@H]1N2C(=O)NC1Cc2ccccc2C1,.,.,.,10.2,.,
COc1cc(/C=C/c2nc3ccccc3c(=O)n2-c2ccc(O)cc2)ccc1O,.,35.4,.,.,.,
COc1ccc(CC(=O)N2C[C@H]3C[C@@H](C2)c2cccc(=O)n2C3)cc1,.,.,.,.,.,
C=Cc1cc(OC)c2c(c1)c(=O)oc1c2cc(OC)c2c(O)ccc(C3OC(C)C(O)C(C)(O)C3O)c21 (centres undefined),.,.,.,.,.,
COc1cc2oc(=O)c(CC(=O)N3C[C@H]4C[C@@H](C3)c3cccc(=O)n3C4)c(C)c2cc1Cl,.,.,.,.,.,
CCN(CC)C(=O)Cn1cc(/C=C2\C(=O)NC(=O)N(c3ccccc3F)C2=O)c2ccccc21,43.7,.,.,.,.,
O=C(CN1C(=O)[C@@H](Cc2ccc(O)cc2)N=C(c2ccccc2)c2ccccc21)NC1CCCCC1,.,.,.,.,.,
COCCOC(=O)c1c(N)n(Cc2ccc(OC)cc2)c2nc3ccccc3nc12,47.3,46.9,.,.,.,
Cc1c(CCC(=O)N2C[C@H]3C[C@@H](C2)c2cccc(=O)n2C3)c(=O)oc2c(C)c(O)ccc12,.,.,.,.,84.4,proKLK7 act conf=73.2;EDANS-DABCYL int=77.6
COC(=O)C1=C(C(=O)OC)SC2(S1)C(C(=O)OC)=C(C(=O)OC)Sc1c2ssc1=O,43.0,65.1,.,.,.,
CCn1c(C)cc(/C=C2\C(=O)NC(=O)N(c3ccccc3C)C2=O)c1C,.,.,.,.,.,
CN1C2CCC1CC(OC(c1ccccc1)c1ccc(Cl)cc1)C2 (centres undefined),.,.,.,.,.,
CC[C@@H](CO)NC(=O)[C@@H]1C=C2c3cccc4[nH]cc(c34)C[C@H]2N(C)C1,.,.,.,.,19.5,proKLK7 act conf=.;EDANS-DABCYL int=.
COC(=O)C1=C(c2c(C)noc2C)C[C@@H]2CC[C@H]1N2C(=O)NCC1CC1,.,.,.,.,.,
O=C(COc1ccc2ccccc2c1)N1CCN(Cc2c[nH]c3ccccc23)CC1,.,.,.,8.7,.,
COC(=O)c1c(C)n(Cc2ccco2)c2ccc(O)cc12,46.8,.,.,.,.,
CCN1/C(=C/C=C/C2=[N+](CC)c3ccccc3C2(C)C)C(C)(C)c2ccccc21,.,42.7,.,.,.,
Cc1c(CC(=O)N2C[C@H]3C[C@@H](C2)c2cccc(=O)n2C3)c(=O)oc2c(C)c(O)ccc12,.,.,.,.,65.2,proKLK7 act conf=67.9;EDANS-DABCYL int=71.9
O=C1NC(=O)C(=Cc2ccco2)C(=O)N1,.,.,.,.,.,
C[C@]12CCC3C(CC[C@H]4C[C@@H](O)CC[C@]34C)C1C[C@@H](Br)[C@H]2O (some centres undefined),.,.,.,.,.,
